Screens from PubChem BioAssay.
An excerpt weighted towards active compounds, which were near 5.3% of everything screened.
LASV entry inh: qHTS for Inhibitors of binding or entry into cells for Lassa Virus; Lassa virus pseudotype entry inhibition, cell reporter; Potency, µM (top dose mostly 37.9 µM), for the others: top-dose activity change, negative = inhibition, hits mostly inhibitors; actives 1.2% (n = 300,000); AID 540256, 2011; calls by dose curve; tested in HEK293 cells; note: nearly all actives have a fitted effect of over 50% in size
VACV Venus inh: qHTS for Stage-Specific Inhibitors of Vaccinia Orthopoxvirus: Venus Reporter Primary qHTS | Potency, µM (series often up to 36.5 µM), inactives show at the top dose activity change, negative = inhibition, most hits filed as inhibitors | Vaccinia virus Venus reporter expression, fluorescence | actives 0.46% (n = 330,000); calls by dose curve; tested in A549 cells; note: nearly all actives have a fitted effect of over 30% in size
Marburg entry inh: qHTS for inhibitors of binding or entry into cells for Marburg Virus; AID 540276, 2011; actives 1.8% (n = 300,000); Potency, µM (doses to about 37.8 µM), without a hit: top-dose activity change, negative = inhibition, most hits filed as inhibitors; Marburg virus pseudotyped entry inhibition, cell reporter; calls by dose curve; tested in HEK293 cells
FMDV antiviral: High Throughput Screening for Foot and Mouth Disease Virus Antivirals; FMDV antiviral cell-based qHTS; actives 1.2% (n = 410,000); Potency, µM (doses to about 57.9 µM), without a hit: top-dose activity change, negative = inhibition, usual class: inhibitors; calls by dose curve; tested in HEK293T cells; note: read-out not given here; nearly all actives have a fitted effect of over 45% in size
HCV inh: qHTS Assay for Inhibitors of Hepatitis C Virus (HCV). Huh7.5.1 HCVcc-Cre infection, luciferase reporter, 44 h. AID 651820, 2012. actives 3.4% (n = 340,000). Potency, µM (highest dose often 41.8 µM), for inactives: top-dose activity change, negative = inhibition, hits mostly inhibitors; active = well fitted inhibition curve with a large enough effect; inconclusive = small, poorly fitted or top-dose-only effect, or another doubt; inactive = no such curve, though single readings can be large or run the other way
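Seed cells (1,000/well) for 4 h; treat with compound and infect with HCVcc-Cre, moi about 0.5. Incubate 44 h, then detect luciferase activity.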
VACV mCherry inh: qHTS for Stage-Specific Inhibitors of Vaccinia Orthopoxvirus: mCherry Reporter Primary qHTS; Vaccinia virus mCherry reporter infection, fluorescence; Potency, µM (highest dose often 36.5 µM), for inactives: at the highest dose activity change, negative = inhibition, most hits filed as inhibitors; actives 0.63% (n = 310,000); AID 720579, 2013; calls by dose curve; tested in A549 cells; note: nearly all actives have a fitted effect of over 35% in size
* marks the source's active call; other numbers are inactive results; i = inactive; ? = inconclusive; . = not tested or not shown; ! = not active in a repeat; [ ] = dose if it differs, or a comment. % is set by controls: 0 for no effect and ±100 for the full control effect; potency is the fitted concentration of half-maximal effect.

SMILES | LASV entry inh | VACV Venus inh | Marburg entry inh | FMDV antiviral | HCV inh | VACV mCherry inh
COc1cccc(NC(=O)c2ccc3c(c2)OCCO3)c1 | 1.1µM* | 1% | ? | -43% | -14% | 0%
CCCCCCCCCC[Si](C)(C)CCC(=O)NC(Cc1ccc(C)cc1)c1ccccc1 (configuration not stated) | -28% | . | 7.9µM*! | . | . | .
O=C(Nc1cccc(S(=O)(=O)N2CCCC2)c1)c1cc(-c2ccccn2)nc2ccccc12 | ? | 1% | 7.9µM* | -27% | ? | i
COc1ccc(N2C(=O)/C(=C/c3cc(C)n(-c4ccc(C)cn4)c3C)C(=O)NC2=S)c(OC)c1 | . | . | . | 32µM* | 10% | .
Cc1nnc(SCC(=O)Nc2cc(Cl)ccc2Cl)n1CC1CCCO1 (configuration not stated) | -1% | -15% | 2%[46.1 µM] | -16% | 8% | 0%
Brc1cc2[nH]cnc2c2ccccc12 | 17% | . | 25% | 5% | 10µM* | .
Cc1c(C(=O)N(C)C2CCOC2)cnn1-c1ncc2c(n1)-c1ccccc1CCC2 (configuration not stated) | . | 7% | . | 46% | . | -8%
CN(C)c1ccc(CN(Cc2ccco2)C(=O)c2ccc(F)cc2)cc1 | ? | 1% | ? | -17% | . | -11%
O=C(O)/C=C/c1ccc([N+](=O)[O-])o1 | 12%[46.1 µM] | 4% | ? | -23% | 1% | i
Cc1cnc(-n2ncc(C(=O)NCCc3cccnc3)c2C)nc1-c1ccc(F)cc1 | . | -13% | . | 6% | . | i
COc1cccc(CCNC(=O)CCc2nnc(-c3cc(C)oc3C)o2)c1 | 25%[46.1 µM] | -5% | -2%[46.1 µM] | -1% | 8% | -15%
CC(C)[C@H](N)C(=O)OCCOCn1cnc2c(=O)[nH]c(N)nc21 | . | -17% | . | -11% | 0.5µM*! | i
COC(=O)C[C@H]1C=C[C@@H](NC(=O)C2CC2)[C@@H](CO)O1 | . | -3% | . | -17% | . | -2%
CCC(=O)N1CCc2cc(Br)cc(S(=O)(=O)N3CCN(c4cccc(Cl)c4)CC3)c21 | 21%[46.1 µM] | -26% | -1%[46.1 µM] | -1% | . | -29%
Cc1ccc(O)cc1Nc1ccnc2cc(-c3ccccn3)ccc12 | 25µM* | . | . | . | . | .
C1CCN(CCCNC2C3CC4CC(C3)CC2C4)C1 (configuration not stated) | ? | -15% | ? | -1% | 2.5µM* | i
CCC(=O)Nc1ccccc1-c1nc2ccccc2n(CC(=O)c2ccc(C)c(C)c2)c1=O | 11%[46.1 µM] | -11% | ? | -14% | . | -9%
Cc1nonc1CC(=O)N1CCc2c([nH]c3ccccc23)C1c1ccccc1F (configuration not stated) | -13% | -17% | ? | 12% | -4% | -16%
COc1cc(Nc2nccc(Nc3ccc4c(C)[nH]nc4c3)n2)cc(OC)c1OC | 25µM* | . | . | . | . | .
O=C(NCCCN1CCCC1=O)c1ccc2c(=O)n(-c3ccccc3F)c(=S)[nH]c2c1 | -3% | 4% | -12% | -28% | ? | -5%
Cc1cc(C(=O)NCc2cc(C)n(C)n2)sc1-c1ccccc1 | -29% | -24% | ? | -24% | 4µM* | -10%
CCOc1ccccc1CN1CCC(Oc2ccc(C(=O)NCc3ccccn3)cc2)CC1 | . | . | . | -21% | -26% | .
CCN(CC(=O)Nc1c(C(=O)OC)[nH]c2ccc(Cl)cc12)c1ccc2c(c1)OCO2 | 13µM* | ? | ? | -10% | 11µM* | .
Cc1ccc(-c2nnc(Nc3ccccc3)o2)cc1 | ? | -14% | 1.6µM* | . | -10% | i
CC(C)NC1=C(Cl)C(=O)c2ccccc2C1=O | 9% | ? | -1% | -1% | ? | ?
SMILES | LASV entry inh | VACV Venus inh | Marburg entry inh | FMDV antiviral | HCV inh | VACV mCherry inh
COC(=O)N[C@@H](CCc1ccccc1)[C@]1(C(=O)OC)CCCC1=O | . | . | -9%[14.2 µM] | . | . | .
Oc1ccc(/C=N/Nc2cc(N3CCOCC3)nc(N3CCOCC3)n2)cc1O | 6% | ? | ? | ? | ? | -23%
C#CCOC(=O)c1ccccc1C(=O)n1nnc2ccccc21 | 0% | . | 15% | 22µM* | 10% | .
Cc1ccccc1OCCSCc1nc2ccccc2[nH]1 | -1% | -15% | -4% | -6% | ? | i
CC1CCCN(CCS(=O)(=O)c2ccccc2)C1 (configuration not stated) | 9%[46.1 µM] | ? | ? | 25% | -5% | 10µM*
Cc1cc(NS(=O)(=O)c2ccc(NS(=O)(=O)c3ccc(CC(C)C)cc3)cc2)nc(C)n1 | 2%[46.1 µM] | -15% | 16%[46.1 µM] | 69% | 4µM* | i
CCOc1ccc(Cl)cc1/C=N/NC(N)=O | . | -8% | . | 6% | 14µM* | i
Cc1ccc(Nc2cc(C)c(C#N)c3nc4ccccc4n23)c(C)c1 | 0%[46.1 µM] | 3% | 12%[46.1 µM] | -27% | . | -1%
O=C(Nc1ccc(N2CCCC2)c(Cl)c1)c1ccc([N+](=O)[O-])o1 | ? | 14µM* | 8.9µM* | 12% | ? | 16µM*
CCCCC1CCC(C(=O)N(CCC(C)C)c2c(N)n(CCCC)c(=O)[nH]c2=O)CC1 (configuration not stated) | . | 11µM* | . | -20% | . | 16µM*
COc1ccc(N2CCN(c3ncnc4scc(-c5ccc(C)cc5)c34)CC2)cc1 | 10µM* | -6% | ? | ? | ? | -16%
O=C(C1=C[C@H](c2csc3ccccc23)C[C@H](OCc2ccc(CO)cc2)O1)N1CCN(Cc2ccc3c(c2)OCO3)CC1 | . | ? | . | ? | 8.9µM* | ?
COCCCNCCCCOc1ccc(OCc2ccccc2)cc1 | . | -19% | . | 55% | 11µM* | -3%
C/C(CC(=O)Nc1ccccn1)=N\NC(=O)c1ccccc1 | . | . | . | . | 4% | .
CCC(=O)Nc1nc2c(OC)ccc(OC)c2s1 | . | -6% | . | -17% | 11µM* | -30%
COc1cccc(-c2nc(SCC(=O)NC3CCCC3)c(-c3ccc(F)cc3)[nH]2)c1 | ? | -14% | -14%[46.1 µM] | -13% | . | -6%
O=C(NCc1ccccc1)Nc1cccn(Cc2ccccc2)c1=O | ? | -14% | 0% | 0% | ? | -17%
Cc1ccc(S(=O)(=O)N2CCN(C(C(=O)Nc3ccc(F)cc3)c3ccccc3)CC2)cc1 (configuration not stated) | 6.3µM* | -15% | ? | 0% | -12% | -11%
O=C(NC1CC1)c1cc2c(s1)-c1ccccc1OC2 | . | ? | . | -5% | 11µM* | ?
CCN1CCN(c2cc(C)c3cc(NC(=O)c4cccc(Cl)c4)ccc3n2)CC1 | ? | -6%[7.34 µM] | ? | 14% | . | -13%[7.34 µM]
COc1cc(CNCc2ccc(OC)c(OC)c2OC)cc(OC)c1 | 4% | . | ? | -29% | 10µM* | .
O=C(Nc1ccc(Oc2ccccc2)cc1)C1CC1 | -17% | 3% | ? | 13% | ? | -6%
CC(=O)NC1=NN(C(C)=O)C(C)(c2ccc(C)o2)S1 (configuration not stated) | -22%[46.1 µM] | -12% | 5%[46.1 µM] | 20% | 15% | -5%
COc1cccc(Cl)c1NC(=O)N1CCN(c2cc(C)nc3ccccc23)CC1 | ? | ? | ? | ? | 10µM* | -24%
